The nature of assay [1]: qHTS for differential inhibitors of proliferation of Plasmodium falciparum line GB4 (AID 1816).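 Note: parasite growth measured after 72 h incubation; 0% = vehicle DMSO and -100% = reference inhibitor.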 The settings on record: Potency: Plasmodium falciparum GB4 proliferation inhibition. On the technique in general: qHTS replaces the single test concentration by a dilution series.
A short description of assay [2]: qHTS for differential inhibitors of proliferation of Plasmodium falciparum line 3D7 (AID 1876).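 Note: parasite growth measured after three days of culture; 0% = vehicle wells and -100% = reference inhibitor wells.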
A short description of assay [3]: qHTS for differential inhibitors of proliferation of Plasmodium falciparum line D10 (AID 1877).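 Note: parasites grown with compound for 72 h before DNA staining; plate controls were vehicle wells for no effect and reference inhibitor wells for full effect.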
A short description of assay [4]: qHTS for differential inhibitors of proliferation of Plasmodium falciparum line Dd2 (AID 1882).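 Note: series mostly up to about 29 µM; plate controls were DMSO vehicle for no effect and 0.29 µM artemisinin for full effect; nearly all actives have a fitted effect of over 65% in size.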 The settings on record: Potency: Plasmodium falciparum Dd2 proliferation inhibition. In outline: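 Dd2-infected erythrocytes (0.3% parasitemia, 2.5% hematocrit final) incubated with compound 72 h at 37 C, 5% CO2; lysed with saponin/Triton buffer containing SYBR Green I, incubated overnight in the dark, then read by fluorescence (485/535 nm). Normalized to 0.29 uM artemisinin and DMSO.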

The nature of assay [5]: qHTS for differential inhibitors of proliferation of Plasmodium falciparum line W2 (AID 1883).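 Note: parasites grown with compound for 72 h before lysis and staining; 0% = vehicle wells and -100% = control inhibitor wells.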 The settings on record: Potency: Plasmodium falciparum W2 proliferation inhibition.
The nature of assay [6]: qHTS for differential inhibitors of proliferation of Plasmodium falciparum line HB3 (AID 1886).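 Note: parasites grown with compound for 72 h before SYBR Green readout; plate controls were vehicle for no effect and reference inhibitor for full effect.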 The settings on record: Potency: Plasmodium falciparum HB3 proliferation inhibition.
A short description of assay [7]: qHTS Assay for Modulators of Human Peripheral Myelin Protein 22 (PMP22) Expression/Activity (AID 1967; active = well fitted curve in the direction sought with a large enough effect in the signal ratio; the % refers to the signal ratio;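 note: 0% = untreated cells and 100% end not stated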). The method in brief:
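Luminescence ratio of Pmp22 promoter-driven green luciferase to EF-alpha-driven red luciferase, in engineered mouse MSC80 Schwann cells, served as read-out. Compounds were incubated 24h; untreated cells defined 0% Activity; curves were classified by r2, magnitude and activity.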

Assay [8] addresses Ferritin light chain (Equus caballus) (UniProt P02791). The assay is described as follows: qHTS Validation Assay for Identification of Novel General Anesthetics (AID 2323). Note: series mostly up to about 77 µM; % is set by controls: 0 for no effect and ±100 for the full control effect. The method in brief:
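Fluorescence at 535 nm (excitation 380 nm) reported loss of 1-AMA binding to horse-spleen apoferritin (10 uM) in PBS with 50% saturated 1-aminoanthracene, after 10 min room-temperature incubation with compound; values from Hill fits of normalized response.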

The target in assay [9] is ATP-dependent DNA helicase Q1 (Homo sapiens) (UniProt P46063). The assay is described as follows: qHTS Validation Assay for Inhibitors of RecQ-Like Dna Helicase 1 (RECQ1) (AID 2353).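 Note: plate controls were DMSO vehicle for no effect and enzyme-free control for full effect.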 The method in brief: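 50 nM RECQ1T1 preincubated 15 min with compound in Tris pH 8.0 buffer with MgCl2, DTT, Tween-20 and 2.5 ug/ml poly(dI-dC); started with 200 nM TAMRA/BHQ-2 forked duplex and 2 mM ATP. Unwinding read as fluorescence (525/598 nm), two reads 2 h apart.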
ATP-dependent DNA helicase Q1 (Homo sapiens), sequence (P46063 whole entry, looked up): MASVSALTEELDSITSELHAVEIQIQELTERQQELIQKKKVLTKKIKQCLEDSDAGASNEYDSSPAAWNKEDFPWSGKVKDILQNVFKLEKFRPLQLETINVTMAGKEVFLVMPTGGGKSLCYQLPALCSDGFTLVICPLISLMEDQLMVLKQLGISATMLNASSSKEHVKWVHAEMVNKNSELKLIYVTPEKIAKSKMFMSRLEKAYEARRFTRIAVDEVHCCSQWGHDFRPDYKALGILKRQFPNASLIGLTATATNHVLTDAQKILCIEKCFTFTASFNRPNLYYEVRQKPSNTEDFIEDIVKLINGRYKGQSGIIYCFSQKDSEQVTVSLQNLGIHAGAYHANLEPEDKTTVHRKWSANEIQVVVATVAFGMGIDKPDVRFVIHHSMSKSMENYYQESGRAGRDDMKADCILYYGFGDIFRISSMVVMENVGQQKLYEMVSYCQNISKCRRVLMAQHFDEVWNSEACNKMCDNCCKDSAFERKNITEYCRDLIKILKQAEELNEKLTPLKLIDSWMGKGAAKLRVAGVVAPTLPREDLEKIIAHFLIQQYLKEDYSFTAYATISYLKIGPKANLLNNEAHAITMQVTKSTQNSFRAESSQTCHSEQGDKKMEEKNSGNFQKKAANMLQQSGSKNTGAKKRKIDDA

In assay [10] the target is RecQ-like DNA helicase BLM (Homo sapiens) (UniProt P54132). The assay can be described thus: qHTS Validation Assay for Inhibitors of Bloom's syndrome helicase (BLM) (AID 2364).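 Note: plate controls were DMSO vehicle for no effect and enzyme-free control for full effect.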 In outline: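 BLM 50 nM in 25 mM Tris-HCl pH 8.0, 5 mM NaCl, 2 mM MgCl2, 1 mM DTT, 0.01% Tween-20, 2.5 ug/ml poly(dI-dC); 15 min cpd preinc, RT. Start: 200 nM forked DNA + 2 mM ATP (final). TAMRA read, 2 reads 2 h apart.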
RecQ-like DNA helicase BLM (Homo sapiens), sequence (P54132 whole entry, looked up): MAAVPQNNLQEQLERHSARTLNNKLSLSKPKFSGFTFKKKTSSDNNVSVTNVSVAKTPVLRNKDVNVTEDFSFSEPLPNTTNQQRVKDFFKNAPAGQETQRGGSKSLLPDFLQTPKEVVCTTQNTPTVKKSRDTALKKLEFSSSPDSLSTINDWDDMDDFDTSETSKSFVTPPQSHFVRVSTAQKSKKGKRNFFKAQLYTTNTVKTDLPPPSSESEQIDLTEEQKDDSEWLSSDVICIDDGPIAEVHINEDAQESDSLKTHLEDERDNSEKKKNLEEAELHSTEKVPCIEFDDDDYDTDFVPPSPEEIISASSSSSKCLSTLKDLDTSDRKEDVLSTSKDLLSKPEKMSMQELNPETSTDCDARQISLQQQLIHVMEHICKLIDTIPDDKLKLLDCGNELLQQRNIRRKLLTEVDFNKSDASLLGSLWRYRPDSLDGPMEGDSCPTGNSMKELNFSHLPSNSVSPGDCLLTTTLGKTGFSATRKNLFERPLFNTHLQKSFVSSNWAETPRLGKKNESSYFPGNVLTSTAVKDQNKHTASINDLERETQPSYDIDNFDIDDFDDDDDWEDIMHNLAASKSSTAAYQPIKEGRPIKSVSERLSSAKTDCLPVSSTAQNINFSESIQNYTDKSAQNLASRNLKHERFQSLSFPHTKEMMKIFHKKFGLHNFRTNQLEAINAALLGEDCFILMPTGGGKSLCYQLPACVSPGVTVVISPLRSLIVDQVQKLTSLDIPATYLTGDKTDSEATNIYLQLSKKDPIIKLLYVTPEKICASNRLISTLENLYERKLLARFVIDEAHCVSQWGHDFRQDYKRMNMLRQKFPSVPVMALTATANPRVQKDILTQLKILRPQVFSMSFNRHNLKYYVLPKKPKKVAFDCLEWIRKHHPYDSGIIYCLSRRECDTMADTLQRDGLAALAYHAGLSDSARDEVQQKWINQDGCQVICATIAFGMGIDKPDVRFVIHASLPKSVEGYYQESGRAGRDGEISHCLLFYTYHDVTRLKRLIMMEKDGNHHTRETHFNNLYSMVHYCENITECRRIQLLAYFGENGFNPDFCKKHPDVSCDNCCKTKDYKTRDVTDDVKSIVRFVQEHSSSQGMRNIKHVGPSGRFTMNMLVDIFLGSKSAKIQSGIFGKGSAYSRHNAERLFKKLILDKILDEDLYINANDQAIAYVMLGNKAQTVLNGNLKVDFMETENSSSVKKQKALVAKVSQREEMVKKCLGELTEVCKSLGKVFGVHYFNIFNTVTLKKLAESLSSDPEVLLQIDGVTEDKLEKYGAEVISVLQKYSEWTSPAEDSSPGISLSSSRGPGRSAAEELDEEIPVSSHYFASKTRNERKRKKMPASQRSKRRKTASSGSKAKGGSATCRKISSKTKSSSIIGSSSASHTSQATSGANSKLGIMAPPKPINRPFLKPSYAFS

A short description of assay [11]: Validation screen for small molecules that induce DNA re-replication in MCF 10A normal breast cells (AID 463097). Note: 0% is about no effect; nearly all actives have a fitted effect of over 60% in size. In outline:
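Image-based qHTS: normal breast cells are incubated with compound for 48 hr, stained with Hoechst, and scanned for total nuclear fluorescence. Compounds raising the fraction of nuclei with elevated DNA content count as re-replication inducers.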

For assay [12], the target named is M-phase phosphoprotein 8 (Homo sapiens) (UniProt Q99549). The assay is described as follows: qHTS Validation Assay for Inhibitors for MPP8 Chromodomain Interactions with Methylated Histone Tails (AID 488949). Note: potency is the fitted concentration of half-maximal effect; nearly all actives have a fitted effect of over 55% in size. The method in brief:
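50 nM MPP8 + 50 nM b-H3K9me3 peptide, PBS pH 7.4/0.01% Tween-20, 30 min RT; + cpd 30 min RT; + AlphaScreen donor/Ni-chelate acceptor beads 10 ug/mL final, 30 min dark; luminescence read.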

The target in assay [13] is Thyrotropin receptor (Homo sapiens) (UniProt P16473). The assay is described as follows: qHTS Assay for Antagonists of the Thyroid Stimulating Hormone Receptor (AID 488980). Note: series mostly up to about 58 µM; 0% is about no effect. In outline:
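Readout is cAMP by HTRF competition between cellular cAMP and cAMP-d2 for a cryptate-labelled antibody. Antagonism was assessed in TSHR-transfected HEK293 cells stimulated with 4 nM TSH (EC80, final) in the presence of RO 20-1724.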

Assay [14] deals with Thyrotropin-releasing hormone receptor (Homo sapiens) (UniProt P34981). The assay can be described thus: qHTS for Small Molecule Agonists and Allosteric Enhancers of Human TRH Receptor: Validation Screen for Agonists (AID 493127;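 active = calcium activation more than 3 SD above the typical response in the agonist read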; note: 0% is about no effect). The settings on record: TRH receptor agonist cell assay; at 2 µM; stronger effect = higher value. In outline: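 TRHR cells loaded with fluo-8 calcium dye; FDSS kinetic fluorescence (Ex 480/Em 530) read at 1 s/cycle after 23 nL compound addition. Agonist-mode calcium response recorded before the 10 nM TRH (EC20) addition.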
Thyrotropin-releasing hormone receptor (Homo sapiens), sequence (P34981 whole entry, looked up): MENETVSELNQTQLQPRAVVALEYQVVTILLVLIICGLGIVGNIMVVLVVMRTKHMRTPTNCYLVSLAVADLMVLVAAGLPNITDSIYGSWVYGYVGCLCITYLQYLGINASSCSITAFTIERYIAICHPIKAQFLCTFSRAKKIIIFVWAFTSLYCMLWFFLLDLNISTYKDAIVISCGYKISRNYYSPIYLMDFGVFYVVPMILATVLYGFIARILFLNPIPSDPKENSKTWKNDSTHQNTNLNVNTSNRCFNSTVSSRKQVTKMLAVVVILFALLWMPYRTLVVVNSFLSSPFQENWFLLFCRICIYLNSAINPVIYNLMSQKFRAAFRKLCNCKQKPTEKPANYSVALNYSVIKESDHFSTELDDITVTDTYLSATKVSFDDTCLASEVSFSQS

For assay [15], the target named is Galactokinase (Homo sapiens) (UniProt P51570). The assay is described as follows: qHTS Validation Assay for Inhibitors of Human Galactokinase (GALK) (AID 493189). Note: 0% is about no effect. The method in brief:
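5 nM GALK / 100 uM galactose / 35 uM ATP, 20 mM HEPES pH8.0, 5 mM MgCl2, 60 mM NaCl, 1 mM DTT, 0.01% BSA (final). RT 1 h; Kinase-Glo Plus luminescence.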

Assay [16] in a line: Validation screen for small molecules that induce DNA re-replication in SW480 colon adenocarcinoma cells (AID 504364). Note: 0% is about no effect. In outline:
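SW480 cells (250/well) exposed 48 h at 37 C, 5% CO2, then Hoechst-stained 40 min. Nuclear DNA content imaged by fluorescence scanning (405 nm excitation, 500-530 nm emission); re-replication scored as increased nuclei with elevated intensity.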

Assay [17] concerns the target DNA dC->dU-editing enzyme APOBEC-3G (Homo sapiens) (UniProt Q9HC16). The assay is described as follows: qHTS for inhibitors of Vif-A3G interactions: Validation (AID 588379). Note: 0% is about no effect. In outline: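 HeLa cells stably expressing Vif and A3G-eYFP, 700 cells/well, incubated overnight at 37 deg C, then exposed to compound overnight at 37 deg C. Inhibition of Vif-mediated degradation read as increased yellow fluorescence (Ex 488/Em 500-530) by laser-scanning cytometry.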

The test system of assay [18] is Zika virus NS2B-NS3 protease. The assay is described as follows: Primary screen GU AMC qHTS for Zika virus inhibitors (AID 1347154).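 Note: 0% = no-inhibitor control and -100% = no-enzyme control; nearly all actives have a fitted effect of over 70% in size.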 The method in brief: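 Unlinked Zika NS2B hydrophilic domain/NS3 protease domain noncovalent complex (25 nM final) in 10 mM Tris-HCl pH 8.0, 0.01% Tween 20, with AMC peptide substrate. Fluorescence (ex 340, em 450 nm) change over 15 min, room temperature; percent inhibition fitted to 4-parameter Hill equation.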

Values without a mark were called inactive. Results filed as inconclusive are left out. Calls of active or inactive are those of the source. Unless noted, calls come from the whole dose curve; as a rule, active = well fitted curve in the direction sought with a large enough effect; inconclusive = small, poorly fitted or top-dose-only effect, or another doubt; inactive = no such curve, though single readings can be large; an effect the other way counts as inactive or inconclusive.

Thyrotropin receptor (Homo sapiens), sequence (P16473 whole entry, looked up): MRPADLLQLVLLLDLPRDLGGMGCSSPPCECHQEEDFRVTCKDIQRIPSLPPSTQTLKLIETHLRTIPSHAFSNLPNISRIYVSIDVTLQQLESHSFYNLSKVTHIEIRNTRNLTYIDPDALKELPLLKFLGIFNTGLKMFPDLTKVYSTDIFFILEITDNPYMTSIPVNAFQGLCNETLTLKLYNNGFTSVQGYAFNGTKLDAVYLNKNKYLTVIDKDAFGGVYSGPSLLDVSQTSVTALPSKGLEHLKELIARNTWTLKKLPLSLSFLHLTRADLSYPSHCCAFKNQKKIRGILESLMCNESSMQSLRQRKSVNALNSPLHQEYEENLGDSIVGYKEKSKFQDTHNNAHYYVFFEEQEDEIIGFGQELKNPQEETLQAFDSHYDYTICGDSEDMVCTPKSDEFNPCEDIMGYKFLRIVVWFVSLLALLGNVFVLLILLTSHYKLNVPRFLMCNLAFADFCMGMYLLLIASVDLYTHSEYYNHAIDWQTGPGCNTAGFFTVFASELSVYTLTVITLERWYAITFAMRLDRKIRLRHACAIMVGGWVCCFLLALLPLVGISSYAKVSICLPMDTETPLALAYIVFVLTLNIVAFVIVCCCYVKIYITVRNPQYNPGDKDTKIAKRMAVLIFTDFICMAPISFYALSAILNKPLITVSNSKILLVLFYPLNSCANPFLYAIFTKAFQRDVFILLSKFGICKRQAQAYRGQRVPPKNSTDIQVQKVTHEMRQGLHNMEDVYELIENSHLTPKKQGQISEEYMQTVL
Galactokinase (Homo sapiens), sequence (P51570 whole entry, looked up): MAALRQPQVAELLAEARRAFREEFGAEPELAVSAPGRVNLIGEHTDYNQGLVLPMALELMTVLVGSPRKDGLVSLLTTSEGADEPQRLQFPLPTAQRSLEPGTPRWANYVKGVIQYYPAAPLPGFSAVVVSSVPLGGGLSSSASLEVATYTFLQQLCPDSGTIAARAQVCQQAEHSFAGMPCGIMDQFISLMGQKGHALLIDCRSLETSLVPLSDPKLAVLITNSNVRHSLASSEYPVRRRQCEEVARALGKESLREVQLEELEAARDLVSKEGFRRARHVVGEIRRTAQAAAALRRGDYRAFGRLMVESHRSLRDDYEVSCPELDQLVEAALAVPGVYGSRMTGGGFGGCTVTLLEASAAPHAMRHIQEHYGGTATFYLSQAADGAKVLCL
DNA dC->dU-editing enzyme APOBEC-3G (Homo sapiens), sequence (Q9HC16 whole entry, looked up): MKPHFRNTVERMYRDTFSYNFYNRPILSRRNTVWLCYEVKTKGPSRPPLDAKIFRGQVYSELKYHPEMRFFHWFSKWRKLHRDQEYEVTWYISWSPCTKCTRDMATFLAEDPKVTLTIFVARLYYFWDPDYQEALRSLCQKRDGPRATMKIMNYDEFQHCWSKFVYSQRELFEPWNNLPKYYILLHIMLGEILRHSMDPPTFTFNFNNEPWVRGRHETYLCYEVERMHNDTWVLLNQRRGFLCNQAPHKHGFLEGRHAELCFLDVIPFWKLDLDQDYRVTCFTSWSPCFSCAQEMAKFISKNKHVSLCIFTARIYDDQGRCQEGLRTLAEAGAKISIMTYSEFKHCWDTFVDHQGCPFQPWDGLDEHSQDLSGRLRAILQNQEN
M-phase phosphoprotein 8 (Homo sapiens), sequence (Q99549 whole entry, looked up): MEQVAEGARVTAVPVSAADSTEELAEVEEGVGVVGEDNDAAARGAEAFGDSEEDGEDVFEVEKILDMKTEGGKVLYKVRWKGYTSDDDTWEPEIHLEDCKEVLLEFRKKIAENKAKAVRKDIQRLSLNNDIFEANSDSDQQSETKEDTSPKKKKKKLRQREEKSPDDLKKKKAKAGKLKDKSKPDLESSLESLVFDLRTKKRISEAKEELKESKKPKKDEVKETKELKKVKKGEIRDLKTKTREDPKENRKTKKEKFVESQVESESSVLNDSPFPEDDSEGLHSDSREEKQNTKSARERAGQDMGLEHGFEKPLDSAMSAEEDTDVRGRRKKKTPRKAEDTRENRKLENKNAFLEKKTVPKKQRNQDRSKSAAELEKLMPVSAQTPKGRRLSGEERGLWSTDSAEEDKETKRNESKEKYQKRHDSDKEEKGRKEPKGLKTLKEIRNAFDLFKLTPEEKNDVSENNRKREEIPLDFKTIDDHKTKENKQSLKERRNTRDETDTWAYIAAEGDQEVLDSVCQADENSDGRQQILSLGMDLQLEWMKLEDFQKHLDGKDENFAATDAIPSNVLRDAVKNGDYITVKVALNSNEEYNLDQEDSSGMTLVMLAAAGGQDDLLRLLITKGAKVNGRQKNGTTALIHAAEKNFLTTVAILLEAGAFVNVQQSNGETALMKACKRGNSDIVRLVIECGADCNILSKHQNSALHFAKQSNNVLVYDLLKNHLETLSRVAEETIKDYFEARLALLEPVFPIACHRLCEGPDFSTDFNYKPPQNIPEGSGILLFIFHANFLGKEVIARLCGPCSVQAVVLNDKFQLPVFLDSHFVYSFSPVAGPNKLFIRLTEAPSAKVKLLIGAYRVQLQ
Ferritin light chain (Equus caballus), sequence (P02791 2-175 limits assumed): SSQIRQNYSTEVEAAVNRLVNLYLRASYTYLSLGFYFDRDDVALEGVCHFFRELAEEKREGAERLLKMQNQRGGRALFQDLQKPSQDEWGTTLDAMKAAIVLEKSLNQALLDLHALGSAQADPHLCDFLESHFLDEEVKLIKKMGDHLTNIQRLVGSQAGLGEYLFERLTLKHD

For the molecule `CN(C)CCCCSC(=N)N`, the Potency result in [1], in assay [2], in [3], in assay [4], in assay [5] and in assay [6] was “inactive” each time. The Potency result in assay [9], in assay [10], in [11], in assay [17] and in assay [18] was “inactive” each time. Besides, the call in assay [7], in assay [8], in [13], in [15] and in assay [16] was inactive. Moreover, the Potency in [12] was 50.1 µM (active). The activation in [14] is 1.19%.

The record behind these values is PubChem BioAssay (NCATS).
